RXFP1 antag = qHTS Assay for Antagonists of the Relaxin Receptor RXFP1; Relaxin receptor 1 (Homo sapiens), Q9HBX9; HEK293-RXFP1, relaxin-stimulated cAMP HTRF, 30 min; active compounds read low; activity change, negative = inhibition, % at 57.5 µM; actives 0.59% (n = 350,000); AID 1259400, 2018;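 active = activity change of -60% or lower, but not beyond a set lower limit; inconclusive = change between -60% and -40%, or beyond the set limit; inactive = change above -40%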; also: % is scaled to controls: 0 for no effect and ±100 for the full control effect
PTHR1 agonist = qHTS for PTHR1 Agonists: Primary Screen. Potency, µM (top dose mostly 115 µM), inactives show at the highest dose activation, most hits filed as activators. AID 743266, 2014. Parathyroid hormone/parathyroid hormone-related peptide receptor (Homo sapiens), Q03431. actives 0.075% (n = 410,000). HEK293 GP2 PTHR1 cells, GloSensor cAMP luminescence, 1 h; also: potency is read from the fitted curve at half-maximal effect; nearly all actives have a fitted effect of over 55% in size
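HEK-293-derived GP2 cells expressing PTHR1 and a GloSensor cAMP reporter, 3,000/well, plated overnight, given luciferin plus IBMX (each 0.5 mM as added) for 1 h at 37 °C, then compound for 1 h at 37 °C. Luminescence was read after 15 min at room temperature.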
RXFP1 agonist = qHTS Assay for Agonists of the Relaxin Receptor RXFP1; Relaxin receptor 1 (Homo sapiens), Q9HBX9; HEK293T-RXFP1 cAMP TR-FRET, 30 min; response scale: percent of porcine relaxin response, buffer zero; Potency, µM (titrated, usually from 57.5 µM), for inactives: at the highest dose activation, hits mostly activators; actives 0.3% (n = 370,000); also: potency is read from the fitted curve at half-maximal effect; % is scaled to controls: 0 for no effect and ±100 for the full control effect; nearly all actives have a fitted effect of over 60% in size
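HEK293 cells stably expressing RXFP1, treated 30 min at 37C with compounds plus PDE4 inhibitor Ro 20174; cAMP measured by HTRF TR-FRET. Normalized to buffer and 29 nM porcine relaxin; EC50 by Hill fit.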
NPSR antagonist = qHTS Assay for Antagonists of the Neuropeptide S Receptor: cAMP Signal Transduction; Q6W5P4; CHO-NPSR cells, cAMP TR-FRET, antagonist mode; Potency, µM (titrated, usually from 38.3 µM), without a hit: at the highest dose activity change, negative = inhibition, actives largely listed as inhibitors; actives 1% (n = 220,000); AID 1461, 2008; also: potency is read from the fitted curve at half-maximal effect; % is scaled to controls: 0 for no effect and ±100 for the full control effect; nearly all actives have a fitted effect of over 50% in size
Target sequence (Q6W5P4 whole entry, looked up): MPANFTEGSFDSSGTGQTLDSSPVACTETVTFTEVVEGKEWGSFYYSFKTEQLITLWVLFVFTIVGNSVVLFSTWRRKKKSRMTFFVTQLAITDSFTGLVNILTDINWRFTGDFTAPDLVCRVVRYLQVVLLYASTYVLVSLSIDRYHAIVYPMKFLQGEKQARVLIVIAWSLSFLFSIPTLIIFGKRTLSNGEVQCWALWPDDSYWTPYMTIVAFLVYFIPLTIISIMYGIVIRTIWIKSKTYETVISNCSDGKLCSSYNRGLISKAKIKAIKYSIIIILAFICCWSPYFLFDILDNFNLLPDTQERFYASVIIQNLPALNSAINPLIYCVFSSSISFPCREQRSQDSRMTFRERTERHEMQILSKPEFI
TSHR antag = Antagonists of the Thyroid Stimulating Hormone Receptor: HTS campaign. actives 0.2% (n = 330,000). TSHR-expressing cells, TSH-stimulated cAMP HTRF, 2 h; active compounds read low. AID 504810, 2011. Thyrotropin receptor (Homo sapiens), P16473. activity change, negative = inhibition, % at 11.5 µM;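 active = activity change below a set negative limit, meaning inhibition stronger than a set level, cut at about -70% in these data; inconclusive = activity change between two set negative limits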; also: % is scaled to controls: 0 for no effect and ±100 for the full control effect
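TSHR-expressing cells, 200/well, pre-treated with compound, then stimulated with EC80 TSH (4nM final) for 2 hours at 37 deg C. cAMP measured by competitive HTRF: anti-cAMP cryptate antibody in lysis buffer plus cAMP-d2, read after 30 minutes at room temperature.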
GLP1R cytotox = qHTS of GLP-1 Receptor Inverse Agonists: Cytotox Screen; Potency, µM (top dose mostly 38.3 µM), inactives show top-dose activity change, negative = inhibition, hits mostly inhibitors; actives 0.13% (n = 410,000); AID 624418, 2012; HEK293 cAMP-luciferase reporter cells, luminescence, 24 h;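 also: loss of luciferase light is scored as toxicity; potency is read from the fitted curve at half-maximal effect; % is scaled to controls: 0 for no effect and ±100 for the full control effect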
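Luminescence readout: signal drop marks cytotoxicity. Plated cells grew 12 h at 37 °C, 5% CO2, received 23 nL compound for 24 h, then got luciferase reagent, read after 12 min at RT.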
* hit, by the source's call; i = inactive; ? = inconclusive; · = not tested or not shown; ! = a repeat was not active; [ ] = dose if it differs, or a comment. Only a selection was taken, and hits are over-represented in it overall. Unless noted, calls follow the shape of the dose curve; as a rule, active = well fitted curve in the direction sought with a large enough effect; inconclusive = small, poorly fitted or top-dose-only effect, or another doubt; inactive = no such curve, though single readings can be large; an effect the other way counts as inactive or inconclusive.

SMILES | RXFP1 antag | PTHR1 agonist | RXFP1 agonist | NPSR antagonist | TSHR antag | GLP1R cytotox
C=CCNC(=O)/C(C#N)=C/c1ccc(OS(=O)(=O)c2ccc(C)cc2)c(OC)c1 | -61* | -23% | 3% | -22% | -8 | -3%
Oc1c(C=Nc2ccccc2)sc2ccccc12 | -70* | -21% | 4% | 6% | 7 | -26%
Cc1cccn2c(=O)cc(CSc3nnc(NC(=O)c4ccc(F)cc4)s3)nc12 | -7 | -2% | 13% | · | · | 5%
O=C(CCCCCCCCC#CI)Oc1ccccc1 | 2 | · | · | · | · | ·
CC12CCC(=O)N1C(C(=O)Nc1nc3ccc(Cl)cc3s1)CS2 (stereo not drawn) | -60* | -60% | 0% | · | -19 | -3%
CNc1oc(-c2cccs2)nc1S(=O)(=O)c1ccccc1 | -6 | -20% | 2% | -16% | -15 | -6%
Cc1ccccc1NC(=O)c1c(C)[nH]c(=S)c(C#N)c1-c1ccc(Cl)cc1 | -18 | i | 8% | -14% | -2 | 8%
CC(C)(C)c1cccc(Cn2nnc3ccccc32)c1O | · | -67% | 0% | · | -77* | -10%
CCOC(=O)N1CCN(C(=O)c2ccc(-n3c(=S)[nH]c4ccccc4c3=O)cc2)CC1 | -107* | -2%[57.5 µM] | 29% | -14% | -4 | -7%
CCC(C)Sc1cccc(-c2nc3ccc(C)cn3c2NCc2ccccc2)c1 (stereo not drawn) | · | -64% | 13% | · | -79* | -16%
C/C(=N/NC(=O)c1ccc(C)nc1)c1ccc2c(c1)CCCC2 | -62* | -9% | 1% | 5% | -3 | ?
CC(=O)C1=C(C)NC(SCC(=O)c2ccc(F)cc2)=C(C#N)C1c1ccco1 (stereo not drawn) | 0 | -29% | 1% | -17%[46.1 µM] | -17 | 6%
O=C(CCN1CCc2ccccc2CC1)c1ccc2c(c1)OCCO2 | -65* | -13% | 2% | -14%[46.1 µM] | -25 | ?
Cc1ccc(C)c(N2CCN(C(=O)c3cccc(-n4c(C)nc5cccnc54)c3)CC2)c1 | -70* | i | 1% | · | · | 0%
CSCSC1=C(C#N)C(c2ccccc2Cl)C(C(C)=O)=C(C)N1 (stereo not drawn) | 18 | ? | 1% | -13%[46.1 µM] | -80* | 16%
CCc1cc(=O)oc2cc(C)cc(O)c12 | · | i | ? | 11%[46.1 µM] | 26 | 41%
N=c1c2c(-c3ccccc3)c(-c3ccccc3)n(Cc3ccco3)c2ncn1Cc1ccccc1 | 20 | i | -1% | 10µM* | -2 | -13%
COc1ccc(-c2nc(-c3ccccc3)c(-c3cc([N+](=O)[O-])ccc3C)[nH]2)cc1OC | 13 | i | 3% | 7.9µM* | -3 | -4%
O=C1ON=C(c2ccccc2)/C1=C/c1ccc(-c2ccccc2[N+](=O)[O-])o1 | ? | -97% | -3% | 7.9µM* | -20 | -18%
COc1ccc(CN2CCCN(C)CC2)c(OC)c1C | 1 | 24% | 1% | · | -119* | -11%
COc1cc2c(cc1OC)C1O[C@](CCCCN3C(=O)c4ccccc4C3=O)(C2)OC2=C1C(=O)CCC2 | · | · | 3%[11.5 µM] | · | · | ·
CCS(=O)(=O)c1ncc(Cl)c(C(=O)Nc2ccccc2OC)n1 | 1 | -32% | -1% | · | -14 | -13%
CCOC(=O)[C@H](CCc1ccccc1)N[C@@H](C)C(=O)N1C(=O)N(C)C[C@H]1C(=O)O | -10 | · | · | · | · | ·
OCc1cn(Cc2ccc(O)c3ncccc23)cn1 | · | · | 1% | · | 13 | ·
COC(=O)c1ccc2c(=O)n(Cc3ccc4c(c3)OCO4)c(=S)[nH]c2c1 | 6 | i | ? | · | 3 | 3%
SMILES | RXFP1 antag | PTHR1 agonist | RXFP1 agonist | NPSR antagonist | TSHR antag | GLP1R cytotox
C[C@H]1NCc2cc(-c3ccc4c(=O)c(C(=O)O)cn(C5CC5)c4c3OC(F)F)ccc21 | 9 | · | · | · | · | ·
CCN(C(=O)COC(=O)c1cc(-c2cccs2)nc2ccccc12)C1CCS(=O)(=O)C1 (stereo not drawn) | 24 | -15% | 4% | -14% | 5 | 27%
CC(C)S(=O)(=O)N1CCN(c2ccnc3cc(Cl)ccc23)CC1 | -17 | i | 26% | 36% | -8 | 14%
Cc1ncc(CO)c2c1Oc1nc(-c3ccccc3F)nc(SCC(=O)N(C)c3ccccc3)c1C2 | -91* | -55% | 0% | · | 0 | -24%
COC(=O)[C@@H](N)CS | · | -4% | 2% | 13% | 6 | -7%
CCOC(=O)c1ccc(NC(=O)c2nc(S(=O)(=O)Cc3ccccc3)ncc2Cl)cc1 | -62*! | -96% | 1% | · | ? | 7%
Oc1ccccc1N=N/C(=N/Nc1ccccc1O)c1ccccc1 | · | i | 1% | · | 4 | -16%
COc1cc(/C=C2/SC(=O)NC2=O)ccc1Oc1ccc([N+](=O)[O-])cc1[N+](=O)[O-] | 15 | -32% | 0% | 13µM* | -21 | 12%
CCCCCCCCCCn1c2c(c(=N)c3c1CCC3)CCC2 | -69* | -51% | 0% | ? | -37 | ?
CC(C)(C)c1nnc(NS(=O)(=O)c2ccccc2)s1 | -4 | · | · | · | · | ·
CCOc1ccc(NC(=O)CSc2ccc3nnc(-c4cccnc4)n3n2)cc1 | 11 | i | 25µM* | · | 11 | -9%
CCc1ccc(-n2c(C)nnc2SCc2nc(-c3ccc(OC)cc3)no2)cc1 | · | -1% | -3% | · | · | 2%
C[C@H](NC(=O)N1CCn2c1nc1ccccc12)C(=O)NC1CCCCC1 | 19 | i | 3% | · | -4 | 0%
CC(=O)OCCNc1cc(Sc2nc3ccccc3[nH]2)c2nonc2c1[N+](=O)[O-] | -78* | -43% | 5% | ? | -88* | ?
COc1ccc2cc1Oc1ccc(cc1)C[C@H]1c3c(cc(OC)c4c3Oc3c(ccc5c3[C@H](C2)N(C)CC5)O4)CCN1C | · | i | · | · | 7 | 0%
COc1ccccc1Cc1nc2ccccc2nc1SCC(=O)N1CCN(c2ccccc2)CC1 | -27 | 8% | 6% | · | · | -12%

High-throughput results deposited in PubChem BioAssay by National Center for Advancing Translational Sciences (NCATS).
